Reference: PubChem BioAssay AID1347383 (Zoeller Lab, School of Medicine, Boston University, 2020)
Activity calls are given as the source filed them.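 How the source made its calls: active means cell survival after UV exposure 2 SD above solvent-only control wells at 10 µM, confirmed on one or two repeats; inactive means the rest.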

Experiment: protection of CHO cells from pyrene-fatty acid UV killing, primary screen, phospholipid biosynthesis inhibitor project, ZR-82 cells, Analyticon library, screen 2 (AID 1347383);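 further: survival reflects blocked phospholipid synthesis cutting uptake of the phototoxic fatty acid; compound and fatty acid exposure 3 h then viability read next day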
Conditions: ZR-82 CHO cells, CellTiter Blue, at 10 µM, peroxisome-deficient CHO-K1 variant, with DGAT-1, DGAT-2 and ACAT inhibitors

## Cc1ccc(C(C)C)c(O)c1
  outcome: inactive

## Cc1c(O)cc(O)c2c1OC(c1ccccc1)CC2=O (configuration not stated)
  outcome: inactive

## C=C(C(=O)OC)[C@@H]1CC=C2C=CC(=O)[C@H](C)[C@@]2(C)C1
  outcome: inactive

## C/C=C/c1cc(O)c(C(=O)C(=O)CC)c(=O)o1
  outcome: inactive

## Oc1ccccc1-c1c(O)cc(O)c(-c2ccccc2)c1O
  outcome: inactive

## Oc1ccc([C@@H]2Oc3cc(O)cc(O)c3C[C@@H]2O)cc1
  outcome: inactive

## COc1cc(C[C@H]2C(=O)OC[C@@H]2Cc2ccc(OC)c(OC)c2)ccc1O
  outcome: inactive

## O=c1c(-c2ccc(O)cc2)coc2cc(O)ccc12
  outcome: inactive

## OC1c2ccccc2-c2c3c(cc4c2C1NCC4)OCO3 (configuration not stated)
  outcome: inactive

## C=C1C(=O)O[C@@H]2C3=C(C)CCC[C@]3(C)CC[C@@]12O
  outcome: inactive

## O=C(O)c1ccc(CO)o1
  outcome: inactive

## O=c1c(O)c(-c2cc(O)c(O)c(O)c2)oc2cc(O)cc(O)c12
  outcome: inactive

## CC1=C2C[C@H]3O[C@@]3(C)CCC3O[C@@]3(C)C[C@@]2(O)OC1=O (some centres not stated)
  outcome: inactive

## COc1ccc(-c2coc3cc(O)ccc3c2=O)cc1O
  outcome: inactive

## O=C1c2c(O)cc(O)cc2OC(c2cc(O)c(O)c(O)c2)C1O (configuration not stated)
  outcome: inactive

## CC(C)CC(O)C(=O)NC(C)C(=O)NC(CC(C)C)C(=O)NCCCC(=O)O (configuration not stated)
  outcome: inactive

## CCC(C)C1NC(=O)C(C)NC1=O (configuration not stated)
  outcome: inactive

## C=CC(=C)CCC1(C)C(C)CC(O)C23C(=CC(OC(C)=O)CC12)C(OC)OC3OC(C)=O (configuration not stated)
  outcome: inactive

## C[C@]1(C=O)[C@H]2CC[C@]3(C)O[C@@]14C(=O)c1cc(O)ccc1C(=O)C4=C[C@@H]23
  outcome: inactive

## C/C=C/C=C/[C@H]1Cc2cc(O)cc(O)c2O1
  outcome: inactive

## CCCO[C@@H]1O[C@H](CO)[C@@H](O)[C@H](O)[C@H]1O[C@@H]1OC[C@@H](O)[C@H](O)[C@H]1O
  outcome: inactive

## CCCc1c(C(=O)O)cc2c(c1O)C(=O)c1c(O)cccc1C2=O
  outcome: inactive
